PubChem BioAssay (NCATS)
Results filed as inconclusive are left out. Active and inactive are the calls of the source. Unless noted, the rule behind the calls is not given here.

How the values were obtained:
[1] = qHTS profiling of the MIPE4 collection as inhibitors of Plasmodium falciparum (3D7) proliferation (AID 743344);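 note: scaled between DMSO vehicle wells and 0.29 µM artemisinin as full inhibition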; conditions: P. falciparum 3D7 in erythrocytes, SYBR Green DNA fluorescence, 72 h; at 28.5 µM unless noted
Procedure, shortened: (§1)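 Erythrocytes infected with P. falciparum (0.3% parasitemia, 2.5% hematocrit) incubated with compounds 72 h at 37 C, 5% CO2. Lysis with saponin/Triton buffer containing SYBR Green I, overnight at room temperature in the dark; DNA fluorescence (485/535 nm) normalised to 0.29 uM artemisinin and DMSO.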

[2] = qHTS profiling of the MIPE4 collection as inhibitors of Plasmodium falciparum (DD2) proliferation (AID 743345); conditions: P. falciparum Dd2 in erythrocytes, SYBR Green DNA, 72 h; at 28.5 µM unless noted
Procedure, shortened: as §1

[3] = qHTS profiling of the MIPE4 collection as inhibitors of Plasmodium falciparum (DD2) proliferation (Rep 2) (AID 743346); conditions: P. falciparum Dd2 in erythrocytes, SYBR Green DNA, 72 h; at 28.5 µM unless noted
Procedure, shortened: as §1

[4] = qHTS profiling of the MIPE4 collection as inhibitors of Plasmodium falciparum (HB3) proliferation (AID 743347);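 note: plate controls were DMSO vehicle wells for no effect and artemisinin wells for full effect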; conditions: P. falciparum HB3 in erythrocytes, SYBR Green DNA, 72 h; at 28.5 µM unless noted
Procedure, shortened: as §1

[5] = High-throughput drug toxicity screening in the BPDCN cell line Gen2.2 (AID 1224824); conditions: Gen2.2 BPDCN cells; at 45.8 µM (top of the series) unless noted;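 note: cells exposed to compounds for 48 h before reading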
Procedure, shortened: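 Seed 500 exponentially growing Gen2.2 cells/well; add compounds by pin tool; incubate 48 h, 37 °C, 5% CO2; add CellTiter-Glo, 15 min RT; read luminescence. % activity vs DMSO (100%) and bortezomib (0%).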

[6] = High-throughput drug toxicity screening in the BPDCN cell line Cal-1 (AID 1224825); conditions: Cal-1 BPDCN cell viability, qHTS; at 45.8 µM (top of the series) unless noted
Procedure, shortened: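 500 Cal-1 cells/well, RPMI + glutamine + 10% FBS (phenol red-free); cpd added by pin tool; 48 h, 37C, 5% CO2; CTG 15 min RT, lumi read. Normalised: DMSO 100%, bortezomib 9.2 uM 0%.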

[7] = qHTS assay for measurement of the activity of small molecule inhibitors on Zika virus induced Caspase-3 activity in human iPSC derived neural progenitor cells (hNPCs) (AID 1224857; active = well fitted inhibition curve with a large enough effect; note: nearly all actives have a fitted effect of over 65% in size; note: potency is the fitted concentration of half-maximal effect)
Procedure, shortened: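 Caspase-3/7 induction by a 6-hour ZIKV infection was quantified with a luminescent Caspase-Glo 3/7 reagent incubated 30 minutes at room temperature. Compounds were preincubated with hNPCs for 1 hour; inhibition was calculated against uninfected and infected control wells.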

Compound	parasite growth, % of DMSO control [1] [%]	parasite growth remaining, % of DMSO control (lower = more inhibition) [2] [%]	parasite growth, % of control (lower = inhibition) [3] [%]	growth, % of control [4] [%]	cell viability, % of control (lower = more cytotoxic) [5] [%]	viability (% of control) [6] [%]	Potency [7]
Cc1ccc(Nc2cc(-c3cccc(N4C(=O)c5ccccc5C4=O)c3)ncn2)cc1NS(C)(=O)=O	76.1	83.3	76.5	97.4	52.3	13.1	inactive
COCCOC(=O)C1=C(C)NC2=C(C(=O)CC(c3ccccc3OC)C2)C1c1cccc(O)c1 (centres undefined)	11.6	9.83	51.8	17.6	4.78	5.74	inactive
O=C1NC(=O)C(=Cc2cccc(C(F)(F)F)c2)S1	88.5	93.5	76.4	96.2	128	110	inactive
O=C(OCC#CCSc1nnc(-c2cccc3ccccc23)o1)c1cc2ccccc2s1	49.1	83	64.2	44.7	91.8	118	inactive
O=C(O)C(O)Cc1ccc(O)c(O)c1 (centres undefined)	102	79.5	65.6	106	94.8	105	inactive
CC1(C)S[C@H]2[C@H](NC(=O)[C@@H](N)c3ccc(O)cc3)C(=O)N2[C@@H]1C(=O)O	7.42	103	8.21	6.54	125	19.4	inactive
CC[C@H]1OC(=O)[C@H](C)C(=O)[C@H](C)[C@@H](O[C@H]2O[C@H](C)C[C@H](N(C)C)[C@@H]2O)[C@](C)(OC)C[C@@H](C)C(=O)[C@H](C)[C@H]2N(CCCCn3cnc(-c4cccnc4)c3)C(=O)O[C@]12C	5.78	14.5	32.9	9.46	122	93.6	inactive
NS(=O)(=O)c1ccc(NC2=CC(=O)c3ccccc3C2=O)cc1	6.05	9.74	8.91	3.54	162	88.5	inactive
Cc1cnc(C(=O)O)c[n+]1[O-]	97	104	108	66.8	174	105	inactive
C[C@H](NC(=O)C(=O)Nc1ccccc1C(C)(C)C)C(=O)N[C@@H](CC(=O)O)C(=O)COc1c(F)c(F)cc(F)c1F	73.8	107	49.8	405	200	8.98	2.35 µM (active)
CC(C)(Cc1ccc2ccccc2c1)NC[C@@H](O)COc1cccc(Cl)c1C#N	89.9	98.5	59.5	92	123	12.4	inactive
Clc1cc(Cl)cc(CNc2ncncc2-c2ccc3c(c2)OCO3)c1	18.8	47.6	28.4	10.2	44.1	11.1	inactive
N[C@@]1(C(=O)O)CS(=O)(=O)[C@H]2[C@H](C(=O)O)[C@H]21	57.1	88.4	112	59.7	78.4	76	inactive
O=C(CCN1CCN(C(=O)OCc2cc(Cl)cc(Cl)c2)CC1)c1ccc2[nH]c(=O)oc2c1	101	103	85	105	231	115	20.9 µM (active)
CC(C)C[C@H](CC(=O)O)C(=O)N[C@@H](Cc1c[nH]c2ccccc12)C(=O)N[C@@H](C)c1ccccc1	79.9	77.8	57.5	34.7	161	6.64	inactive
Oc1ccc(C2CCN(c3ccnc4ccccc34)CC2)cc1O	6.17	13.2	11.6	3.95	31	5.01	inactive
O=C(O)c1ccc(-c2c[nH]c3ncc(-c4ccccc4)cc23)cc1C1CCCC1	5.48	8.18	9.67	3.77	116	73.1	inactive
CN(C[C@@H]1COCCO1)S(=O)(=O)Nc1ccc2ccc3ncc(-c4cnn(C)c4)cc3c(=O)c2c1	13.4	47.9	21.5	7.9	12.9	7.57	inactive
NC(=O)c1cccc(-c2cc(Nc3ccc(OC(F)(F)F)cc3)ncn2)c1	12.3	63.7	23	8.8	370	77.2	inactive
OC[C@H]1O[C@@H](Oc2cc(O)cc(C=Cc3ccc(O)cc3)c2)[C@H](O)[C@@H](O)[C@H]1O	82.6	120	77.5	83.3	71.3	60.5	inactive
Nc1ncnc2ccccc12	84.9	98.4	82.3	77	145	100	inactive
CCC(=O)NC[C@H](Cc1ccc(OCCc2nc(-c3ccccc3)oc2C)cc1)NC(C)=CC(=O)c1ccc(C(F)(F)F)cc1	6.82	7.84	21.5	9.04	96.4	5.56	inactive
